According to ChEMBL document CHEMBL4513216, “Probing the Open Global Health Chemical Diversity Library for Multistage-Active Starting Points for Next-Generation Antimalarials” (ACS Infect Dis, 2020):
Hit rate of the full screen: of about 65,000 compounds, about 2,100 (3.2%) showed an effect of 50% or more. The median lay at about -52%. The list comes from a sample in which strong results are over-represented; it also holds similar structures and randomly drawn compounds.

The compounds below were run on Plasmodium falciparum (assay: Screen against P. falciparum Asexual Blood Stage (ABS), at 5uM). Settings: tested at 5 uM.
Format: functional, Dd2

SMILES | INHIBITION [%]
CN1CCC2(CCCN(S(=O)(=O)c3ccc(-c4cnco4)s3)C2)C1 (stereo not given) | 52.1
N#Cc1ccc(N2CCC3(CC2)CC(OCc2cccnc2)CO3)cc1 (stereo not given) | -57.3
CN1CCC(Oc2ccc(-n3ccnc3-c3ccncc3)cc2)CC1 | -17
CN(C)C(=O)CN1C[C@H]2CC[C@@H](C1)N(Cc1cccc(Cl)c1Cl)C2 | 30.9
Cc1n[nH]c(C)c1C1COCCN1C(=O)Cc1ccccc1F (stereo not given) | -105
CCn1ncc2c1C(COCC1CC1)CN(c1ccc(C)nn1)C2 (stereo not given) | 40.1
Cc1oc(C)c(C(=O)NCc2ccccc2S(=O)(=O)N(C)C)c1C | -57.1
CC1=N[C@@]2(CC[C@@H]3CN(Cc4cccc(Cl)c4)C[C@@H]32)C(=O)N1CC1CC1 | 67.2
Cc1cc(N2CCCN(Cc3ccc(C)o3)CC2)ccn1 | 35.2
O=C1C(NCc2nnc3n2CCCC3)CCN1c1ccccc1Cl (stereo not given) | -35.2
CCN(CC)c1ccc(NS(=O)(=O)c2cncc(F)c2)cn1 | -19.4
Cc1noc(C)c1CN(C)CCC(=O)N1CCc2sccc2C1 | -54.3
Cc1cc(C)c(CNC(=O)CCC2CCCO2)c(=O)[nH]1 (stereo not given) | 53.2
COCc1nc(C(=O)N2CCCC(n3ccnc3)C2)cs1 (stereo not given) | -141
c1ccc(CN2CCC3(COCc4cnc(NCC5CC5)nc43)C2)cc1 (stereo not given) | 50.2
CC1CCCCN1CCNC(=O)c1ccn(-c2ccccc2)n1 (stereo not given) | 22
CN(C)[C@@H]1CCN(S(=O)(=O)c2cn(C)cn2)[C@H]1Cc1cccnc1 | -57.5
Cc1cnc2n(c1=O)CC(C(=O)NCc1ccccc1Cl)CS2 (stereo not given) | -88.7
CC(NC(=O)N1CCN(c2ncccn2)CC1)c1ccc(C#N)cc1 (stereo not given) | 19.1
O=C(O)[C@@H]1CN(C(=O)c2ccc3[nH]nnc3c2)C[C@H]1c1ccccc1 | -123
Cc1nc(C)n(CC2CCCN2Cc2ncc(C(C)(C)C)o2)n1 (stereo not given) | 61.9
CC(C)NC(=O)C1CCN(C(C)C(=O)N2CCc3sccc3C2)CC1 (stereo not given) | -14.7
CCC[C@@H]1CN(S(=O)(=O)c2ccc(C)c(F)c2)C[C@H]1N(C)C | 39.9
CS(=O)(=O)N1CC[C@H]2O[C@H](C(=O)NCCc3ccccn3)CC[C@H]21 | -48.2
Cc1cccc2cc(CO)c(N3Cc4cnc(C(C)(C)C)nc4C3)nc12 | 66.5
CCOCc1nc(-c2ccc(F)cc2Cl)n(C)n1 | -121
CC(C)(O)CCc1cccc(C(=O)NCc2cnn3cccnc23)c1 | -126

SMILES | INHIBITION [%]
Cc1ccc(C(=O)N2CC3(CCNCC3)c3cc(Cl)ccc32)cn1 | 37.8
CC(C)NC(=O)C1CCC2(CCN(Cc3cnn(C)c3)CC2)CO1 (stereo not given) | -63.9
Cc1cc(C2NC(=O)CN2Cc2ccc(Br)cc2)cc(C)c1O (stereo not given) | -78.2
Cc1ccccc1SC1CCN(C(=O)CCCS(N)(=O)=O)CC1 | -124
CCn1c(CN(C)Cc2cnc(C)s2)nc2cc(F)ccc21 | -16.6
Cc1cc(N2CCC(c3ncc[nH]3)CC2)nc(N)n1 | -25.6
CC1=NN(CC(=O)N2CC[C@@H]3[C@@H](CCC(=O)N3CC(C)C)C2)CC1 | -127
CC(=O)Nc1c(C)noc1C=Cc1ccc(S(=O)(=O)N2CCCC2)cc1 | 11.8
Cc1nn(C)c2cn(C(C)C(=O)NCc3ccccn3)nc12 (stereo not given) | -17.6
CN(Cc1ccccc1)C(=O)[C@@H]1Cc2[nH]cnc2CN1C | 42.2
O=C(NC1CCN(CC2CC2)C1)N1CCC(OC2CCCCC2)CC1 (stereo not given) | 55
COCc1ccccc1CNC(=O)CN1CCCC1c1noc(C)n1 (stereo not given) | 51.2
O=C([C@H]1COC[C@H]2CN(C3CCCC3)C[C@H]21)N1CCCO1 | -99.5
Cc1nc(CCCNC(=O)Nc2cc(F)cc(F)c2)n[nH]1 | 0.825
Cc1ccc(CN(Cc2ccccn2)C(=O)[C@H]2CC[C@@H](N)C2)s1 | -57.1
COCCC1COC2(CCN(C(=O)c3ccsc3)CC2)C1 (stereo not given) | -101
COc1cccc(C=CCCN2CCCN(C(C)=O)CC2)c1 | -13
CCc1cnc(N)nc1NCCCn1nc(C)nc1C | -44.2
CC(NCc1cccc(Cl)c1)c1ccc(OCC(=O)NC2CC2)cc1 (stereo not given) | 51.7
Cn1nc(CN2CCC(c3ccncc3)CC2)c2c(Cl)cccc21 | -14.6
Cc1ccc(C(C(=O)NCCN2CCCCCC2)N(C)C)cc1 (stereo not given) | 58.5
CN(Cc1cccnc1)C1CC2(CCN(Cc3ccccn3)CC2)C1 | 10.3
CC(O)CN1CCC(CNCc2ccccc2Cl)CC1 (stereo not given) | 44.5
Cc1cc(CNc2ccccc2Cl)no1 | 40.4
CCOC(=O)CNC(=O)NCc1cccn1Cc1ccccc1F | -158
Cc1ccc(CCC(=O)N2CCOCC2)cc1Cl | -148
CC1N(c2cnn(C)c2)C(=O)COC12CCN(c1ncccn1)CC2 (stereo not given) | -127

SMILES | INHIBITION [%]
Cn1cc([C@@H]2CN(S(C)(=O)=O)C[C@H]2N)c2ccncc21 | 16.8
Cc1ccc(NC2CCN(C(=O)c3c(C)nn(C)c3Cl)CC2)nn1 | 62.2
CC(=O)N1CCC(Oc2ccc(Cl)cc2C(=O)N2CCCO2)CC1 | -31
OCCNc1nccc(-c2c[nH]nc2-c2ccncc2)n1 | -56.1
CCc1nc(C2CCCN2Cc2cc(C)nc3ccccc23)no1 (stereo not given) | -64.8
Cc1cnn(CC2CCCN2Cc2nccn2CC(F)(F)F)c1 (stereo not given) | -0.234
Cc1cccc(Nc2cc(C3CCCN(CC(N)=O)C3)ccn2)n1 (stereo not given) | -10.4
CCC(NCc1ccccc1)c1ccccc1OCC(=O)NC (stereo not given) | 65.6
Cc1cc(C)c(Cn2cncn2)cc1CN1CC[C@@H]2CC[C@H](C1)N2 | 13.3
O=C(c1ccncc1F)N1Cc2nc(COCC3CC3)oc2C1 | -37.7
CCCS(=O)(=O)NCc1nc(C)cc(N2CCCC2)n1 | -76.8
CCn1cc(-c2cc(-c3cc(CC(=O)O)cs3)nc(N)c2C#N)c(C)n1 | -125
CC(C)(C)n1ncc2c(=O)[nH]c(N3CCC4(CCCCC4)C3)nc21 | 52.6
CN(C)S(=O)(=O)N1C[C@H]2CC[C@@H](C1)N(CCC(=O)NCc1ccco1)C2 | -109
CCc1cc(N2C[C@H](C3CC3)[C@@H](N)C2)nc(N2CCCC2)n1 | 69.6
O=C(c1c(F)cc(Br)cc1F)N1CCc2cnccc21 | -110
Cc1ccc(OCc2occc2C(=O)O)cc1 | -66.2
Cc1nc(C)n(CC2CCCCN2Cc2ncc(C(C)(C)C)o2)n1 (stereo not given) | -43.5
CN(C)CC1CSCCCN1S(=O)(=O)Cc1cccc(F)c1 (stereo not given) | 58.6
COc1ccccc1OCCNCc1c(C)nn(C)c1N(C)C | 60
CSCCN1CCC(NC(=O)c2cccc(C3CCCNC3)c2)CC1 (stereo not given) | -131
CNC(=O)c1nc(CN2CCOC(C(F)(F)F)C2)no1 (stereo not given) | -43.7
O=C(NCc1ccccc1Cl)c1[nH]nc2c1CS(=O)(=O)CC2 | -148
COc1cccc(-c2cc(NCCO)nc3[nH]ccc23)n1 | -62.1
CC(C)c1nc(CN2CCCCC2)cs1 | -114
CCCOC1CCCN(c2ccnc(C(=O)NCc3ccco3)c2)C1 (stereo not given) | 64.2
C[C@@H]1CN(C2(C(=O)N3CCNCC3)Cc3ccccc3C2)C[C@H](C)O1 | 63.4

SMILES | INHIBITION [%]
O=C(c1ccoc1)N1CCOC2(COCCN(CC3CC3)C2)C1 (stereo not given) | -17.6
Fc1ccc(CC2CCN(Cc3cscn3)CC2)cc1 | 50.7
O=C1N(Cc2cccnc2)CCC12CCCN(c1ncccn1)C2 (stereo not given) | -123
COc1cccc(CNCc2c(C(C)C)nn(C)c2N(C)C)c1OC | 33.3
Cc1noc(C)c1CCC(=O)N1CCCN(Cc2cccs2)CC1 | -63
O[C@H]1CC[C@@H](Cc2cc(-c3ccccc3)on2)O[C@@H]1CNCC1CC1 | 39.2
CC(C)CNC(=O)c1nc(COc2ccc3c(c2)OCO3)no1 | -58.7
c1cc(CN2CCC3(CCOCC3COCC3CC3)CC2)co1 (stereo not given) | 14.4
Cc1ccc(CN2CC3(CCN(C(=O)c4cscn4)C3)C2)o1 | -13.6
c1cnc2c(c1)cc([C@H]1CCCO1)n2CCN1CCCCC1 | 25.8
COc1ccc(C[C@H]2CNCC[C@H]2OC)cc1 | 58
CC(C)Oc1cc(N2C[C@H](C3CC3)[C@@H](N)C2)nc(N)n1 | -211
Cn1ccnc1Sc1ccc(N)cn1 | -78.1
COc1ccc2c(c1)C(=O)NC1(CC2)CCN(Cc2ccccn2)C1 (stereo not given) | -30.5
COc1c(CNCc2ccnc(N3CCCC3)c2)c(C)nn1C | -64.4
CN(C)CCN1CCOCC2(CCCN(C(=O)c3ccccn3)C2)C1 (stereo not given) | -26.3
CSc1nccc(N2CCC3(CCCN(Cc4cccc(C)c4)C3)C2)n1 (stereo not given) | 27.2
Cc1cc(C[C@@H]2CCC[C@H]2NCc2ccccc2C(F)(F)F)on1 | 15.6
CCCn1nc2c(cc1=O)CN(c1ncnc3sccc13)CC2 | -82.2
O=C(NC1CC1)C1CCc2nnc(C3CC3)n21 (stereo not given) | -100
CCS(=O)(=O)NCCNCc1ccc(Cl)c2cccnc12 | 61.5
CN(C)c1ccc(C(CNS(=O)(=O)c2cccs2)N2CCCC2)cc1 (stereo not given) | 54.2
Cc1cc(-c2cnc(N3CCN(C)CC3)nc2-c2ccc(C)s2)on1 | -24
Cc1cc(N(C)CCN(C)C)n2nc(C)cc2n1 | -113
